# Source: the supplement of paper PMC11417369
# ± gives the standard deviation of the averaged measurements. Whole data set: some 25,000 sequences, median “ln(normalized median fluorescence intensity)” near 7.9, cut for the highest 2% near 11. Only a selection was taken, and the highest values are over-represented in it overall.
# Test system: PfAP2-I AP2 domain 3 (GST-tagged)
# Test: gcPBM binding intensity (ln(normalized median fluorescence intensity)); higher = stronger DNA binding
# Procedure, shortened: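 Alexa488 anti-GST antibody, scanned at 488 nm, detected GST-tagged P. falciparum DNA-binding domains that had been expressed in E. coli and incubated for 1 h on an Agilent 4 × 180k array. The array carried primer-extended double-stranded 36-bp intergenic genomic probes and negative controls. Binding intensity is the highest Masliner-normalised natural-log median intensity across replicate spots of either orientation of each probe.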
row,Sequence,gcPBM binding intensity (ln)
1,ATTTTATGAAATGTTGCACACAAAAAACAACATGTT [CACACA_site8408],8.95 ± 0.092
2,TTGCATATTTCTAATTGTACATTATTTTATTTTATA [XGTACX_site8451],7.75 ± 0.54
3,TGTGTCCATTGAACAGTGCAATAAAAACTTTTACAT,11.2 ± 0.59
4,TAATAAAATATGTACGTGCACATAATTATACTAAAA,10.3 ± 0.18
5,TAATATATGTATTGCACACCTATAACCATTATTTCT [CACACA_site1498],10.2 ± 0.38
6,TTTTTTATTTTGTGCACACACATAAAAATATAAATA [CACACA_site6497],11.01 ± 0.042
7,TTTATAAAAAGCATAACACACACATGTCAATATATA [CACACA_site8286],7.71 ± 0.52
8,ATTAATTAAAATAGTTGTACAATCAAAAAAACAAAA [XGTACX_site7660],8.15 ± 0.64
9,ATGAAATATTTATTTGTGCACTTAATTTGTTGGAAA,11.2 ± 0.21
10,ATCGTGTTAAATGTTGTGCACATATAAATTACAAAA [GTGCAC_site9822],10.605 ± 0.007
11,AAAAAAATTACGCAAGTGCATATAATTTAACAAAAA,9.625 ± 0.007
12,TATCATTTATATATGTGTACTTATTTATTTATTTAT [XGTACX_site7961],7.96 ± 0.28
13,TTCCAAAAAGTTATTACACACATATGTGCACATATA [CACACA_site6465],10 ± 0.4
14,TTTTTTAAAAGATAATATTTTATTAATGTATTCTCA [GTGCAC_negctrl_site598],7.2 ± 0.55
15,AAGAGAGAGAAATATGCACACATAAGGGAAATAAAT [CACACA_site8300],8.895 ± 0.049
16,TGTCCAATTTTTTATCGTACATAATATATAAATAAA [XGTACX_site1705],8.01 ± 0.33
17,GTATAATATTTTAATGCACACACACTAATAAAAAAA [CACACA_site8939],11.1 ± 0.76
18,ATACATTCAAAATATACACACATATATCTATAATAT [CACACA_site6576],7.69 ± 0.65
19,TATATATCAATATGCACACACAAGAAGTAATTATAA [CACACA_site7487],8.96 ± 0.22
20,TTTCATTTAGCTTTTACACACTATATATCATTGATT [CACACA_site6158],7.89 ± 0.68
21,ATATATATATATATAGTGCACATTTATATAATTATT,11.43 ± 0.092
22,TATTTTTTTTGTTAGGTGCATTTACATTTATTTTTA,10.8 ± 0.61
23,TTGTTGTGTATTATCGTGCACATAATATAAAAGATT,11.11 ± 0.078
24,GTTTTTAAGAAAAACACACACTCCTGTTATTTTATA [CACACA_site3696],7.67 ± 0.72

row,Sequence,gcPBM binding intensity (ln)
1,ACATTGCACCCGTGCACACATAGAAAAATAATTCTT [CACACA_site409],11.1
2,ATTTATTTTATATGTTGTACAAACATTTTAAAACAT [XGTACX_site6919],7.79 ± 0.38
3,TCCTTATAAATATATATATAATATATATATATATAT [CACACA_negctrl_site293],8.86 ± 0.2
4,ATATATATATTTATAGTGCATTTATATTAAAATATC [GTGCAC_site9818],10.54 ± 0.021
5,AACATTTCCTTTCTGTGTACATATAAACCCATCTAT [XGTACX_site2071],8.13 ± 0.64
6,AAAATAATATAAATAATATAAGTGAGCATATATATA [TGCATGCA_negctrl_site527],7.92 ± 0.72
7,TAATATAATCTGAGTGCACACAAATAAATAAACATA [CACACA_site8032],10.5 ± 0.14
8,AATTGTTCTATGATTTGTACACACTTTTTTTTAAAA [XGTACX_site5984],8.15 ± 0.52
9,AAAAAAAAATATATTGCACACCTCTCAATAAAAAAA [CACACA_site172],10.3 ± 0.43
10,TTCATTCAAATTAACGTGCACATTATTAGTAAAAAC,11.05 ± 0.035
11,TATACAAGTATATAGGTGCATATATAAGTATATATT [GTGCAC_site9994],10.5 ± 0.53
12,ATTTTTCTAAAATACTGTACAAAGGTGCATAAAAAG [XGTACX_site4425],11.8 ± 0.87
13,AAGTGCATATTATTCACACATAATAATTGTATACCT [CACACA_site5965],10.3 ± 0.47
14,AATATATTGCACCATTGGACCTGAATAATTCTTCCA [CACACA_negctrl_site1071],11.8 ± 0.81
15,AATATTATTATTATTACACACACAATTATATTTACC [CACACA_site8061],7.93 ± 0.38
16,ACTAACATATATTCAACACACATATACCTTCAACCC [CACACA_site3011],7.94 ± 0.72
17,GTGGTATAAATTTTATGTACTTAATAACTCATTAAT [XGTACX_site5555],7.79 ± 0.28
18,TTCTTTATATACAAACCAAAATATTATGTATAATAA [CACACA_negctrl_site15],7.62 ± 0.33
19,ATAATAATAAAATATATATACAAAGGTGAAATTATA [TGCATGCA_negctrl_site197],7.96 ± 0.58
20,TACAATGAAAAAATAACATGCAATTATATTTCTCTT [TGCATGCA_site833],8.23 ± 0.74
21,TCTATTTTTTATATGGTGCATTGTTCTTATTAATAT [GTGCAC_site9392],10.8 ± 0.71
22,TTCATATTCGATAAAGTGCATTAATTTTATTTATCA,11.3 ± 0.73
23,AATTAATGGTTAAAGGTGCACAATACATATATTACA [GTGCAC_site9943],11.32 ± 0.035
